# Several values for one entry are separate records, joined by “and”; a condition that tells them apart may be missing. Identical values can stand only once. Out of some 5,500 compounds screened, about 2,000 (36%) were called active. Roughly 18% stayed inconclusive and do not appear here. This is one part of the list. A number with no mark means an inactive call. No stated cut-off is given here; in the data, active means normalized growth mostly below about 0.91 (no sharp cut-off); inconclusive means no clear call, values can overlap the other calls; inactive means mostly above about 0.92.
# Experiment: chemical genetic growth profiling, strain panel (AID 1159580);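 further: tested at 20 µM; growth read once vehicle control cultures reached saturation at 30 °C; 1 = growth at the plate median or of vehicle wells; lower values mean less growth of the strain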
# Details: growth OD
# [1] = S. cerevisiae deletion strains, locus YAL013W, strain DEP1, active compounds read low
# [2] = S. cerevisiae deletion strains, locus YBR229C, strain ROT2, active compounds read low
# [3] = S. cerevisiae deletion strains, locus YDL101C, strain DUN1, active compounds read low
# [4] = S. cerevisiae deletion strains, locus YDL134C, strain PPH21, active compounds read low
# [5] = S. cerevisiae deletion strains, locus YDR150W, strain NUM1, active compounds read low
# [6] = S. cerevisiae deletion strains, locus YEL061C, strain CIN8, active compounds read low
# [7] = S. cerevisiae deletion strains, locus YGR078C, strain PAC10, active compounds read low
# [8] = S. cerevisiae deletion strains, locus YHR030C, strain SLT2, active compounds read low
# [9] = S. cerevisiae deletion strains, locus YJR043C, strain POL32, active compounds read low
# [10] = S. cerevisiae deletion strains, locus YJR075W, strain HOC1, active compounds read low
# [11] = S. cerevisiae deletion strains, locus YLR039C, strain RIC1, active compounds read low
# [12] = S. cerevisiae deletion strains, locus YLR262C, strain YPT6, active compounds read low
# [13] = S. cerevisiae deletion strains, locus YMR263W, strain SAP30, active compounds read low
# [14] = S. cerevisiae deletion strains, locus YMR307W, strain GAS1, active compounds read low
# [15] = S. cerevisiae deletion strains, locus YNL153C, strain GIM3, active compounds read low
# [16] = S. cerevisiae deletion strains, locus YNL322C, strain KRE1, active compounds read low
# [17] = S. cerevisiae deletion strains, locus YPL055C, strain LGE1, active compounds read low
# [18] = S. cerevisiae deletion strains, locus YPL241C, strain CIN2, active compounds read low
# [19] = S. cerevisiae strains, strain wild type, active compounds read low
structure (smiles),measurement,setting,value
CN1CCc2c(c3ccccc3n2Cc2ccccc2)C1,normalized growth,[1],0.927
same,normalized growth,"S. cerevisiae deletion strains, locus YBR021W, strain FUR4, active compounds read low",0.631 (active)
same,normalized growth,[2],1
same,normalized growth,"S. cerevisiae deletion strains, locus YCL029C, strain bik1, active compounds read low",1.06
same,normalized growth,"S. cerevisiae deletion strains, locus YDL035C, strain GPR1, active compounds read low",0.913
same,normalized growth,"S. cerevisiae deletion strains, locus YDL074C, strain BRE1, active compounds read low",0.819
same,normalized growth,[3],1.02
same,normalized growth,[4],0.987
same,normalized growth,"S. cerevisiae deletion strains, locus YDL185W, strain tfp1, active compounds read low",1.01
same,normalized growth,"S. cerevisiae deletion strains, locus YDL192W, strain arf1, active compounds read low",1.01
same,normalized growth,"S. cerevisiae deletion strains, locus YDR101C, strain arx1, active compounds read low",1
same,normalized growth,[5],1.01
same,normalized growth,"S. cerevisiae deletion strains, locus YDR162C, strain NBP2, active compounds read low",0.992
same,normalized growth,"S. cerevisiae deletion strains, locus YDR318W, strain mcm21, active compounds read low",0.992
same,normalized growth,"S. cerevisiae deletion strains, locus YDR388W, active compounds read low",0.981
same,normalized growth,"S. cerevisiae deletion strains, locus YDR502C, strain sam2, active compounds read low",0.953
same,normalized growth,[6],1
same,normalized growth,"S. cerevisiae deletion strains, locus YER110C, active compounds read low",1.01
same,normalized growth,"S. cerevisiae deletion strains, locus YER155C, strain BEM2, active compounds read low",1.02
same,normalized growth,"S. cerevisiae deletion strains, locus YER167W, strain BCK2, active compounds read low",0.98
same,normalized growth,"S. cerevisiae deletion strains, locus YGL078C, strain dbp3, active compounds read low",1.01
same,normalized growth,"S. cerevisiae deletion strains, locus YGL086W, strain mad1, active compounds read low",0.963
same,normalized growth,"S. cerevisiae deletion strains, locus YGL248W, strain PDE1, active compounds read low",0.998
same,normalized growth,[7],0.932
same,normalized growth,"S. cerevisiae deletion strains, locus YGR135W, strain pre9, active compounds read low",0.863 (active)
same,normalized growth,"S. cerevisiae deletion strains, locus YGR229C, strain SMI1, active compounds read low",0.577 (active)
same,normalized growth,"S. cerevisiae deletion strains, locus YGR252W, strain gcn5, active compounds read low",0.646 (active)
same,normalized growth,[8],0.949 and 1.03
same,normalized growth,"S. cerevisiae deletion strains, locus YHR079C, strain IRE1 (second series), active compounds read low",1.01
same,normalized growth,"S. cerevisiae deletion strains, locus YHR079C, strain IRE1, active compounds read low",1.03
same,normalized growth,"S. cerevisiae deletion strains, locus YHR094C, strain hxt1, active compounds read low",1.01
same,normalized growth,"S. cerevisiae deletion strains, locus YHR129C, strain ARP1, active compounds read low",1.01
same,normalized growth,"S. cerevisiae deletion strains, locus YHR200W, strain rpn10, active compounds read low",0.999
same,normalized growth,"S. cerevisiae deletion strains, locus YIL066C, strain RNR3, active compounds read low",0.951
same,normalized growth,"S. cerevisiae deletion strains, locus YIL073C, strain SPO22, active compounds read low",0.956
same,normalized growth,"S. cerevisiae deletion strains, locus YIL125W, strain kgd1, active compounds read low",0.996
same,normalized growth,"S. cerevisiae deletion strains, locus YIR030C, strain dcg1, active compounds read low",1.01
same,normalized growth,"S. cerevisiae deletion strains, locus YJL095W, strain BCK1, active compounds read low",0.847 and 1.02
same,normalized growth,"S. cerevisiae deletion strains, locus YJL134W, strain LCB3, active compounds read low",1
same,normalized growth,"S. cerevisiae deletion strains, locus YJL168C, strain set2, active compounds read low",1.02
same,normalized growth,"S. cerevisiae deletion strains, locus YJL187C, strain SWE1 (second series), active compounds read low",0.96
same,normalized growth,[9],1.06
same,normalized growth,"S. cerevisiae deletion strains, locus YJR066W, strain TOR1, active compounds read low",0.949
same,normalized growth,[10],0.934
same,normalized growth,"S. cerevisiae deletion strains, locus YKL009W, strain mrt4, active compounds read low",0.934
same,normalized growth,"S. cerevisiae deletion strains, locus YKL068W, active compounds read low",0.995
same,normalized growth,"S. cerevisiae deletion strains, locus YKL085W, strain MDH1 (second series), active compounds read low",0.99
same,normalized growth,"S. cerevisiae deletion strains, locus YKL085W, strain MDH1, active compounds read low",0.99
same,normalized growth,"S. cerevisiae deletion strains, locus YKL190W, strain CNB1, active compounds read low",0.996
same,normalized growth,"S. cerevisiae deletion strains, locus YKR001C, strain vps1, active compounds read low",1.01
same,normalized growth,[11],1.4 [resistant] (active)
same,normalized growth,"S. cerevisiae deletion strains, locus YLR058C, strain SHM2, active compounds read low",0.998
same,normalized growth,"S. cerevisiae deletion strains, locus YLR102C, strain apc9, active compounds read low",1.01
same,normalized growth,"S. cerevisiae deletion strains, locus YLR113W, strain HOG1, active compounds read low",0.995
same,normalized growth,[12],1.56 [resistant] (active)
same,normalized growth,"S. cerevisiae deletion strains, locus YLR268W, strain sec22, active compounds read low",1.03
same,normalized growth,"S. cerevisiae deletion strains, locus YLR330W, strain CHS5, active compounds read low",1.01
same,normalized growth,"S. cerevisiae deletion strains, locus YLR342W, strain FKS1 (second series), active compounds read low",0.64 (active)
same,normalized growth,"S. cerevisiae deletion strains, locus YLR371W, strain rom2, active compounds read low",1.01
same,normalized growth,"S. cerevisiae deletion strains, locus YLR418C, strain cdc73, active compounds read low",0.714 (active)
same,normalized growth,"S. cerevisiae deletion strains, locus YML016C, strain PPZ1, active compounds read low",1
same,normalized growth,"S. cerevisiae deletion strains, locus YML032C, strain rad52, active compounds read low",0.995
same,normalized growth,"S. cerevisiae deletion strains, locus YML124C, strain tub3, active compounds read low",1.02
same,normalized growth,"S. cerevisiae deletion strains, locus YMR078C, strain ctf18, active compounds read low",1.01
same,normalized growth,"S. cerevisiae deletion strains, locus YMR223W, strain ubp8, active compounds read low",0.953
same,normalized growth,[13],0.912
same,normalized growth,[14],0.979
same,normalized growth,"S. cerevisiae deletion strains, locus YNL067W, strain RPL9B, active compounds read low",0.959
same,normalized growth,"S. cerevisiae deletion strains, locus YNL128W, strain TEP1, active compounds read low",0.58 (active)
same,normalized growth,[15],0.945
same,normalized growth,"S. cerevisiae deletion strains, locus YNL183C, strain NPR1, active compounds read low",0.96
same,normalized growth,"S. cerevisiae deletion strains, locus YNL233W, strain BNI4, active compounds read low",0.956
same,normalized growth,"S. cerevisiae deletion strains, locus YNL250W, strain rad50, active compounds read low",1.01
same,normalized growth,"S. cerevisiae deletion strains, locus YNL271C, strain bni1, active compounds read low",1.02
same,normalized growth,"S. cerevisiae deletion strains, locus YNL298W, strain CLA4, active compounds read low",1
same,normalized growth,"S. cerevisiae deletion strains, locus YNL307C, strain MCK1, active compounds read low",0.924
same,normalized growth,[16],1.01
same,normalized growth,"S. cerevisiae deletion strains, locus YNR052C, strain pop2, active compounds read low",0.98
same,normalized growth,"S. cerevisiae deletion strains, locus YOL006C, strain TOP1, active compounds read low",0.555
same,normalized growth,"S. cerevisiae deletion strains, locus YOL012C, strain htz1",1.16
same,normalized growth,"S. cerevisiae deletion strains, locus YOL147C, strain pex11, active compounds read low",1.01
same,normalized growth,"S. cerevisiae deletion strains, locus YOR061W, strain CKA2, active compounds read low",0.977
same,normalized growth,"S. cerevisiae deletion strains, locus YOR069W, strain VPS5, active compounds read low",1
same,normalized growth,"S. cerevisiae deletion strains, locus YOR136W, strain idh2, active compounds read low",0.996
same,normalized growth,"S. cerevisiae deletion strains, locus YOR144C, strain elg1, active compounds read low",1.01
same,normalized growth,"S. cerevisiae deletion strains, locus YOR184W, strain ser1, active compounds read low",0.983
same,normalized growth,"S. cerevisiae deletion strains, locus YOR231W, strain MKK1, active compounds read low",1.03
same,normalized growth,"S. cerevisiae deletion strains, locus YOR316C, strain cot1, active compounds read low",1.01
same,normalized growth,[17],0.731 (active)
same,normalized growth,[18],1
same,normalized growth,"S. cerevisiae deletion strains, locus YPL256C, strain CLN2, active compounds read low",1.06
same,normalized growth,"S. cerevisiae deletion strains, locus YPR119W, strain clb2, active compounds read low",1.02
same,normalized growth,"S. cerevisiae deletion strains, locus YPR141C, strain kar3, active compounds read low",0.999
same,normalized growth,"S. cerevisiae deletion strains, locus YPR163C, strain tif3, active compounds read low",0.991
same,normalized growth,"S. cerevisiae deletion strains, locus YPR167C, strain met16, active compounds read low",1
same,normalized growth,"S. cerevisiae deletion strains, strain wtn01, active compounds read low",0.975
same,normalized growth,[19],0.947
O=C1CCCc2c1c1ccccc1n2Cc1ccccc1,normalized growth,[1],0.99
same,normalized growth,[2],0.978
same,normalized growth,[3],0.974
same,normalized growth,[4],0.989
same,normalized growth,[5],0.893
same,normalized growth,[6],0.961
same,normalized growth,[7],0.972
same,normalized growth,[8],0.712
same,normalized growth,"S. cerevisiae deletion strains, locus YHR087W, strain rtc3, active compounds read low",0.965
same,normalized growth,"S. cerevisiae deletion strains, locus YJL187C, strain SWE1, active compounds read low",0.992
same,normalized growth,[9],0.996
same,normalized growth,[10],0.98
same,normalized growth,[11],0.753 (active)
same,normalized growth,"S. cerevisiae deletion strains, locus YLR058C, strain SHM2 (second series), active compounds read low",0.997
same,normalized growth,"S. cerevisiae deletion strains, locus YLR085C, strain ARP6, active compounds read low",0.889
same,normalized growth,[12],0.75 (active)
same,normalized growth,"S. cerevisiae deletion strains, locus YML094W, strain GIM5, active compounds read low",0.91
same,normalized growth,"S. cerevisiae deletion strains, locus YMR219W, strain ESC1, active compounds read low",0.975
same,normalized growth,[13],0.94
same,normalized growth,[14],0.973
same,normalized growth,[15],0.98
same,normalized growth,"S. cerevisiae deletion strains, locus YNL298W, strain CLA4 (second series), active compounds read low",0.95
same,normalized growth,[16],0.974
same,normalized growth,"S. cerevisiae deletion strains, locus YNR030W, strain Alg12, active compounds read low",0.951
same,normalized growth,[17],0.933
same,normalized growth,[18],0.987
same,normalized growth,"S. cerevisiae deletion strains, locus YPR135W, strain CTF4, active compounds read low",0.839
same,normalized growth,[19],0.974

# — PubChem BioAssay AID1159580 (chemical genetic matrix, 2015)
